According to the supplement of paper PMC6555819:

System: VDR:RXRa (NR concentration 270 nM, RXRa partner concentration 90 nM)
Experiment: PBM binding z-score (relative to random genomic background probes); higher = stronger binding; sequences stand for … in GC…GCGATTGACAGCGTAGAATGAAGG
Description: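 Protein-binding microarray (Agilent 4x180K custom design, double-stranded 60-nt probes: 5' GC cap, 34-nt variable region, 24-nt constant primer region; full probe sequence given). Purified or IVT nuclear receptor:RXRα heterodimers (3:1 NR:RXRα, mostly 270:90 nM) or homodimers were incubated for 1 h in PBS with 2% milk and no ligand, then detected with Alexa488 antibodies. Fluorescence from o1-orientation probes (~5 replicates averaged) was converted to z-scores against 500 random hg19 background probes. Variable regions are seed direct-repeat (DR0–DR5) sites, all their single-nucleotide variants and half-site ablations.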

| Sequence | PBM binding z-score |
| --- | --- |
| ACTATTAGTTGAGACGCGGGCAACCGATAGGTTG | -0.235 |
| TCGAGTGGGTTAGGGGCATTCAGAATGGCGTCGA | 1.04 |
| AGAATGAGGTTATACCTAGATCAGGGAAGAAAGT | 1.11 |
| AGAATGAGGTTATTAAGATCAGTGAATTGCGGTC | 2.5 |
| GTAACGAGGGCAAAGTTGATAGCATCTGTCGACG | 1.53 |
| TCTAGTTGGTCAAAGGTCACAGACTCGAAATGCG | 5.45 |
| CGATCTAGGTCAAGGACAGTGAATCTCCGCACGC | 0.643 |
| ACTATTAGTTGACACGAGGGCAACCGATAGGTTG | 1.4 |
| TCATATAGGTAAACAGGTGAAACTCCGTAAGTTA | 1.19 |
| TGTCAAAGTTCAAAGGTAACGTAGGTATCCACAC | 5.15 |
| CAAACTAGGTCAGAGAGGTCAAAGTCCGTGCGTA | 7.57 |
| GCGACTGCGGCATCAGCAGGTTACCATAACTTAA | -0.5 |
| CGTTCAAGGTCAATGCTAGGTCAGTGAAAGCATT | 4.78 |
| TATACAGGCTCAAAGGCCAGAGTACGAATGTCGA | -0.106 |
| GCTCGGAGGACAAGGTGAGAGCTTTGTCCGTAGA | -0.606 |
| CGTCCAAGGTCATAGGAGGGCAGTGAAGACAGAT | 5.36 |
| GCGTATAGGTAATACAAGGTGAAAGTCCGATTGT | 0.306 |
| TCTATTAGTTGAAGGACAACCGACGAGTCCGTTT | 1.23 |
| TTACCAAGGTGAAATGTCGTTGATGCACGCCTTG | 0.159 |
| CAAACTAGGTCAAAGGTCAAAGTGGAGCCAACCA | 6.72 |

| Sequence | PBM binding z-score |
| --- | --- |
| ATCTCTAGGTAAAGTTCAGTGAAAGATCGATAGA | 1.73 |
| TCTTGTAGAACAAGCAGGTTAAGAAAGCCTGAGT | 0.279 |
| AGAATGAGGTAACCAAAGATCAGGGAAACGCTTG | -0.129 |
| CGAACCAGGGCATGAGTTGATAGCAAATGCCGAT | 0.253 |
| CCCGAAAGGTCGTGCTCAGGTGAGTATACCAAAC | 3.47 |
| TCTGGTAGATCAAGCAGGTTAAGAAAGCCTGAGT | 0.122 |
| ATCTCGAGGTAAAAGTTCAGTGAATCCCGAGGAT | 1.7 |
| AGAACGAGGGCACGCTGAGTTGATAGCTGAGTAG | 2.04 |
| AATACAGGGTCACTAGGCCTGAGTAGGTACGAAT | 3.84 |
| CCTAGCAGGCCAATCTGGGTCAATCAAGGCTTGA | 0.445 |
| AATACAGGGTCACTAGGCCAGACTAGGTACGAAT | 4.22 |
| TCTGGTTGGTCAAAGGTCACACACTCGAAATGCG | 5.33 |
| CAGCCTAGGTCGGGGCCAGTATAGGAGGAACGTT | -0.53 |
| CGTCCAAGGCCATAGGAGGTCAGTGAAGACAGAT | 2.71 |
| TCGAGGAGGTTACCAATGGGGCATTCAGCTTTCT | 1.13 |
| GGAACGAGGGCATTCGACTTGATAGCATGGCGAT | 1.35 |
| GCATATAGTTAATACAAGGTGAAAGTCCGATTGT | 0.11 |
| TATACAGGGTCAAAGGCAAGAGTACGAATGTCGA | 4.61 |
| TCATATAGGTAGAGGTGAAAGTCGAACGATATGA | 0.794 |
| TCTAGCAGGCCAGAAGGTCACTCAAGAGGTACGG | 2.16 |
